# Source: PubChem (several laboratories)
# BJeLR lethal = BJeLR cell viability loss. BJeLR (HRASV12) viability, CellTiter-Glo ATP luminescence, 48 h. inhibition, % (no concentration beside the values). 300,000 tested, 0.17% active. AID 1554; in the data active = inhibition above about 50%; inconclusive = no clear call, values can overlap the other calls
# Anthrax LF prot = inhibitors of Bacillus anthracis lethal factor protease. AID 588501. inhibition, % at 10 µM. P15917. multiplex microsphere protease cleavage assay, LF. 360,000 tested, 0.12% active; also: plate controls were buffer without enzyme for full effect and enzyme alone for no effect
# Vc quorum ag = quorum light induction in luxS cqsA deficient V. cholerae; V. cholerae BH1578 lux reporter, luminescence, 6 h; activation, % at 18.7 µM; 350,000 tested, 0.16% active; AID 588436; in the data active = activation mostly above about 9.7%, no sharp cut-off; inconclusive = no clear call, values can overlap the other calls; inactive = mostly below about 3.7%
# BoNT A protease = blocks Botulinum neurotoxin A light chain protease. AID 588499. multiplex microsphere protease substrate cleavage, flow cytometry. 360,000 tested, 0.17% active. inhibition, % at 10 µM; also: plate controls were buffer without enzyme for full effect and enzyme alone for no effect
# Bead autofluor = counter-screen for toxin protease inhibitors: compound fluorescence; compound autofluorescence counterscreen, microsphere flow cytometry; stronger effect = higher value; fluorescence intensity (test concentration not listed); 360,000 tested, 3.1% active; AID 624483; in the data active = fluorescence intensity above about 16000; inconclusive = no clear call, values can overlap the other calls
# BoNT-F LC inh = blocks Botulinum neurotoxin F light chain protease. inhibition, % at 10 µM. AID 588497. 360,000 tested, 0.22% active. Multiplex microsphere protease cleavage assay, flow cytometry; in the data active = inhibition above about 35%, passing the limit was not always enough; inconclusive = no clear call, values can overlap the other calls; also: plate controls were buffer without enzyme for full effect and enzyme alone for no effect
# Numbers without * were called inactive; i = inactive; ? = inconclusive; . = no result shown. Hits are enriched below; roughly 3.7% of the tested compounds scored in any of these assays. Rule as the data show it, unless noted: active = inhibition above about 30%; inconclusive = no clear call, values can overlap the other calls; inactive = below that.
SMILES,BJeLR lethal,Anthrax LF prot,Vc quorum ag,BoNT A protease,Bead autofluor,BoNT-F LC inh
O=C1NC(=O)c2cc(NC(=O)C3CCCO3)ccc21 (configuration not stated),8,-4,4,?,22178*,-1
COc1cccc(N2CCN(Cc3ccc(Cl)cc3)CC2)c1,.,-8,0,0,10809,-14
COC(=O)C1=CN(c2cccc(C)c2)C=C(C(=O)OC)C1c1cc(OC)c(O)c([N+](=O)[O-])c1,-2,0,i,2,22321*,2
CCN1C(c2ccccc2)=C(c2ccccc2)S/C1=C\C=C1/SC(=S)N(C)C1=O,14,44*,i,98*,5010,-13
CC1CCCCN1CCNS(=O)(=O)c1ccc2c(c1)oc(=O)n2C (configuration not stated),3,-3,i,?,22199*,-6
O=C1Nc2ccccc2OC1CC(=O)N1CCN(c2cccc(C(F)(F)F)c2)CC1 (configuration not stated),4,2,-2,2,21735*,1
Cc1cc(C(=O)COC(=O)C2=NNC(=O)CC2)c(C)n1-c1cccc(C(F)(F)F)c1,-1,-11,0,6,17667*,5
CCOc1cc(/C=C2\CN(CC)C/C(=C\c3ccc(O)c(OCC)c3)C2=O)ccc1O,57*,-15,i,-4,3288,-3
CN(Cc1ccncc1)C1CC(=O)N(c2ccc(Cl)cc2)C1=O (configuration not stated),-4,0,0,0,2724,4
O=C(CCC(=O)Nc1ccc(F)cc1)N/N=C/c1cccnc1,7,-2,0,-3,3943,-6
COc1cccc(/C=C/C(=O)N2CCN(S(=O)(=O)c3ccccc3)CC2)c1,.,-11,i,0,4055,-5
COC(=O)CC1(c2ccccc2)C(=O)c2ccccc2C1=O,-3,0,0,?,16568*,-2
Cn1ccc2c(-c3ccc(C(=O)O)cc3)cc3c(c21)C1CCC3O1 (configuration not stated),.,3,.,0,5206,3
N#CCc1ccc(NS(=O)(=O)c2cccs2)cc1,6,-2,i,-1,16560*,-3
c1ccc2c(c1)C1=NCCN1c1ccccc1-2,.,-7,-6,0,3330,-1
O=C(Nc1ccc(F)cc1)N1CCC(c2nc3c(nnn3Cc3cccc(Cl)c3)c(=O)[nH]2)CC1,.,-2,0,-5,25569*,-10
CCC(=O)N1CCC1(C)C(=O)Nc1cnc2ccccc2c1 (configuration not stated),.,6,0,0,3810,3
Cn1c(=O)n(CC(=O)NCc2cccnc2)c2ccccc21,0,-2,-1,-2,24061*,-3
CC(C)CNC(=O)C(=O)NC1CCCC1,-3,-3,-1,0,3146,-6
COc1ccccc1NC(=O)CCNC(=O)C1CCN(S(=O)(=O)c2ccccc2)CC1,.,3,i,0,3465,3
COCCN(CC(=O)Nc1cccc(C)c1C)C(=O)/C=C/c1ccc2c(c1)OCCO2,.,-2,5,0,3910,0
COC(=O)c1cc2sccc2n1Cc1ccc(C)cc1,5,0,0,-2,24673*,-3
CC(=O)c1c(N2CCCCC2)nc(=S)n(Cc2ccccc2)c1C,0,-3,i,1,6242,-5
Cc1cc2cc(CN(Cc3ccc4c(c3)OCO4)C(=O)c3cnccn3)c3nnnn3c2cc1C,-6,-6,0,-2,3303,-18
COc1nc(N)c(S(=O)(=O)c2ccc(C)cc2)cc1C#N,-9,-1,i,1,19122*,0
CCOC(=O)c1sc(NC(=O)CSc2nc(C)cc(C)c2C#N)c(C#N)c1C,4,-4,-1,0,3979,16
CCSC1=C(C#N)C2(CCCCC2)C(C#N)C(=O)N1 (configuration not stated),.,1,i,?,20210*,2
O=[N+]([O-])c1ccc2nccn2c1,-14,1,i,-2,24475*,-2
O=C(CSc1n[nH]c(-c2ccncc2)n1)NCCc1ccccc1,-2,1,-2,0,2758,-6
